Screening data deposited in PubChem BioAssay by National Center for Advancing Translational Sciences (NCATS).
Only some compounds are listed: those with a hit (about 6% of all), similar ones and a draw of the others.
TSHR ag – qHTS Assay for Agonists of the Thyroid Stimulating Hormone Receptor; 73,000 compounds, 0.48% hits; Potency, µM (top dose mostly 57.1 µM), for inactives: at the top dose activation, usual class: activators; HEK293-CNG-TSHR cells (CNG channel as cAMP sensor), membrane potential dye, cAMP; Thyrotropin receptor (Homo sapiens), P16473; active = well fitted activation curve with a large enough effect in the main read-out, with a control signal flat, not every such curve was filed as active; inconclusive = small, poorly fitted or top-dose-only effect, or a change in a side signal; inactive = no such curve, though single readings can be large or run the other way; % of control where 0% means no effect;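 also: the control signal comes from parental cells without the receptor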
Target sequence (P16473 whole entry, looked up): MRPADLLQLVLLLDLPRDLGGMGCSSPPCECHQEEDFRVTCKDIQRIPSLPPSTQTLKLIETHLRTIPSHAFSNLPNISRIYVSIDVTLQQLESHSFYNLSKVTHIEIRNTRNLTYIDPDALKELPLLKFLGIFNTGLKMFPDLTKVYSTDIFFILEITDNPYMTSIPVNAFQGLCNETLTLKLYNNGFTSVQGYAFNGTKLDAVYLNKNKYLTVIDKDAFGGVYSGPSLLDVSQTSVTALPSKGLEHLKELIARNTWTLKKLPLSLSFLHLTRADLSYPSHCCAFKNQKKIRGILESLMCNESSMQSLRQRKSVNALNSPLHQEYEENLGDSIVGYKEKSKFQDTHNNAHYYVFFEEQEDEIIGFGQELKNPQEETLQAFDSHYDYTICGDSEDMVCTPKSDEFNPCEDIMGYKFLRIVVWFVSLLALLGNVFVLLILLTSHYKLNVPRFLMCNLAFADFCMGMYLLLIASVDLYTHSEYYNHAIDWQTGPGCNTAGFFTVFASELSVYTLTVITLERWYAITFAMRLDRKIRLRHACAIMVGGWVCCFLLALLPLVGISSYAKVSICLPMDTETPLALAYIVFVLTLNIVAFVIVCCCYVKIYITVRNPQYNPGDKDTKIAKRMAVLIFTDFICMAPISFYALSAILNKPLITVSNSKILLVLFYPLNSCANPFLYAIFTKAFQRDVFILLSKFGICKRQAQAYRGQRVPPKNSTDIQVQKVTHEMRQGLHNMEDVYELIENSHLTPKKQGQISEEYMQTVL
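HEK 293 cells stably expressing TSHR and a modified CNG channel, with CNG-only parental cells as counterscreen, were preloaded 60 min at room temperature with membrane potential dye containing 100 uM RO 20-1724. Compound exposure was 30 min, and depolarization was read as fluorescence at 590 nm.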
HEK293 cAMP cs – qHTS Assay for Agonists of the Thyroid Stimulating Hormone Receptor: Activators of Intracellular cAMP Concentrations in Parental HEK 293; parental HEK293 CNG cAMP sensor, membrane potential fluorescence; Potency, µM (doses to about 57.1 µM), for the others: at the top dose activation, usual class: activators; 73,000 compounds, 2.5% hits; AID 938, 2007; also: % of control where 0% means no effect; nearly all actives have a fitted effect of over 55% in size
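Counterscreen for endogenous-receptor signalling: CNG-channel HEK 293 cells report cAMP rise by membrane depolarization. After 60 min dye equilibration with 100 uM RO 20-1724, compounds incubated 30 min before bottom-read fluorescence at 590 nm.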
CRE Fsk mod – Cell signaling CRE-BLA (Fsk stim) | CHO CRE-bla reporter (cAMP response element driving beta-lactamase), forskolin EC10, beta-lactamase ratio | 71,000 compounds, 2.5% hits | Potency, µM (doses to about 38.2 µM), without a hit: at the top dose activity change, negative = inhibition, most hits filed as activators; active = well fitted activation curve with a large enough effect in the signal ratio, with a control signal flat, not every such curve was filed as active; inconclusive = small, poorly fitted or top-dose-only effect, or effect the other way, or a change in a side signal; the % refers to the signal ratio; also: % of control where 0% means no effect
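CHO CRE-bla cells, overnight plating in Opti-MEM with 0.5% dialyzed FBS; cpd titration + EC10 NKH 477, 3 h 37 °C; CCF4 2 h RT; ex 405/em 460 vs 530 ratio → %Activity, AC50.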
ERK AVP block – qHTS Assay for Inhibitors of the ERK Signaling Pathway using a Homogeneous Screening Assay; AID 995, 2007; HEK293-V1b, vasopressin-stimulated pERK AlphaScreen; Potency, µM (doses to about 57.5 µM), for inactives: at the top dose activity, negative = inhibition, most hits filed as inhibitors; 72,000 compounds, 0.99% hits; also: % is scaled to controls: 0 for no effect and ±100 for the full control effect; nearly all actives have a fitted effect of over 55% in size
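Phosphorylated ERK1/2 detected via AlphaScreen bead proximity in lysates of V1b-expressing HEK293 cells given 25 nM vasopressin for 5 min after 30 min compound exposure (37 °C). AC50 from Hill equation; basal DMSO 0%, vasopressin 100%.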
Starred values were filed as active, the others as inactive; ? = inconclusive; nt = not tested or not shown; ! = not active in a repeat; [ ] = remark or other dose. Unless noted, calls follow the shape of the dose curve; as a rule, active = well fitted curve in the direction sought with a large enough effect; inconclusive = small, poorly fitted or top-dose-only effect, or another doubt; inactive = no such curve, though single readings can be large; an effect the other way counts as inactive or inconclusive. Potency is read from the fitted curve at half-maximal effect.

SMILES	TSHR ag	HEK293 cAMP cs	CRE Fsk mod	ERK AVP block
COc1ccc2noc3c2c1C(=O)c1ccccc1-3	-30%	29%	15%	?
O=C(C1CCC(C(=O)N2CCc3ccccc32)CC1)N1CCc2ccccc21 (centres undefined)	?	?	-23%	19%
CN1CCN(c2ncc3nc(-c4cccc(C#N)c4)c(=O)n(CCC#N)c3n2)CC1	-3%	-15%	10µM*	-7%
COC(=O)C1=C(C)OC(N)=C(C#N)C1c1ccccc1 (centres undefined)	3%	23%	-6%	14%
Cc1ccccc1NS(=O)(=O)c1cccc(-c2nnc(-c3ccccc3)o2)c1	?	6.3µM*	16%	?
CCCCCn1c(N(C)Cc2ccccc2)nc2c1c(=O)[nH]c(=O)n2C	?	?	10µM*	nt
c1ccc(CNc2ncncc2-c2ccoc2)cc1	?	?	-17%	-5%
O=C1c2c(O)ccc(O)c2C(=O)c2c(NCCNCCO)ccc(NCCNCCO)c21	-20%[25.6 µM]	-2%[25.6 µM]	5%[17.1 µM]	13µM*!
c1ccc(-c2nnn(C34CC5CC(CC(C5)C3)C4)n2)cc1	32µM*	19%	?	35%
COCCn1nnnc1C(c1ccccc1)N1CCN(Cc2ccc3c(c2)OCO3)CC1 (centres undefined)	?	?	-13%	40µM*
CC(C)CN1CCCC2(CCN(C(=O)c3cnccn3)CC2)C1	1%	4%	-4%	10%
COc1cc(-c2nnc(SCC(=O)N3CCCC3)o2)cc(OC)c1OC	-2%	4%	?	-16%
O=C(c1cc2n(n1)C(C(F)(F)F)CC(c1ccco1)N2)N1CCc2ccccc2C1 (centres undefined)	-16%	-11%	?	25µM*
Cc1nc(NC2CCCCC2)c2nc(-c3ccccc3)n(CCCN3CCOCC3)c2n1	?	?	10µM*	-25%
CCOC(=O)c1c(C)nc2c3ccccc3ccn12	17%	23%	7.9µM*	?
CN(C(=O)c1ccccc1C(=O)O)C1CC(C)(C)NC(C)(C)C1	-1%	7%	-4%	nt
O=C(Nc1cccc(-c2nnc(-c3ccccc3)o2)c1)C1CCCCC1	?	?	-8%	-12%
CCn1cc(C(=O)OCc2ccccc2)c(=O)c2ccc(C)nc21	nt	8%	13µM*	?
N[C@@H](Cn1ccc(=O)n(Cc2ccccc2C(=O)O)c1=O)C(=O)O	4%	1%	-4%	3%
O=C1c2ccccc2-c2onc3ccc(NCCCn4ccnc4)c1c23	-33%	0%	?	16µM*
CN1CCc2c(sc3c2C(=O)NC(c2cn(Cc4ccccc4)c4ccccc24)N3)C1 (centres undefined)	-21%	-4%	?	13µM*
Cc1ccc2c(c1)c1ncnc(N3CCN(c4ccccc4)CC3)c1n2C	?	25µM*	?	-20%
COc1ccc(CNc2nc3nc(C)c(Cl)c(C)n3n2)cc1OC	nt	-3%	13µM*	-8%
CCOCCOC(=O)c1[nH]c2c(c1C)C(=O)CC(c1ccc(N(C)C)cc1)C2 (centres undefined)	11%	14%	-1%	25µM*
C/C=C/Cn1c(SCc2ccc(C)cc2)nc2c1c(=O)[nH]c(=O)n2C	?	?	13µM*	13%
SMILES	TSHR ag	HEK293 cAMP cs	CRE Fsk mod	ERK AVP block
Cc1nc2cnc(N(C)C)nc2n(-c2ccccc2)c1=O	6%	16%	10µM*	-25%
CCCCCCCN	-12%	14%	-14%	-6%
CCC(Cl)CC(Cl)C(Cl)C(Cl)C(Cl)C(C)Cl (centres undefined)	?	?	?	64%
O=c1[nH]c(SCc2c(Cl)c(Cl)c(Cl)c(Cl)c2Cl)nc(=S)[nH]1	1%[11.4 µM]	11%[11.4 µM]	7%[7.6 µM]	5%[11.5 µM]
O=c1c(-c2ccc(Cl)cc2)nc2cnc(N3CCOCC3)nc2n1-c1ccccc1	-2%	7%	?	2%
CCn1nc(NC(=O)c2ccccn2)c2cc3cccc(C)c3nc21	?	?	?	-6%
Cc1cccc(/N=C/c2c(O)[nH]c3ccccc23)n1	19%	-3%	-8%	-19%
COc1ccc(CN[C@H](C)C(=O)O)cc1	1%[11.4 µM]	2%[11.4 µM]	0%[7.6 µM]	5%[11.5 µM]
Cc1noc(C)c1CSc1nc2sc(C)c(C)c2c(=O)n1C1CCCC1	14%	22%	2µM*	-5%
Cn1c(Nn2cnnc2)nc2ccccc21	?	3.2µM*	-3%	-13%
CCCn1cnc2c(c1=O)c1nc3ccccc3nc1n2Cc1ccccc1OC	3%	14%	10%	-12%
O=C(c1ccc(Cc2nc3ccccc3[nH]2)cc1)N1CCOCC1	0%	30%	nt	nt
O=C(CCCC(=O)N1CCCc2ccccc21)N1CCCc2ccccc21	28%	24%	-3%	15%
CC(=O)NCCNc1ncnc2ccc(-c3ccccc3C#N)cc12	5%	-5%	?	12%
CN1CCc2c(sc3c2C(=O)NC(c2ccco2)N3)C1 (centres undefined)	-2%	1%	13µM*	?
O=C(O)c1cccc(N2CCCC2=O)c1	-3%	-1%	0%	18%
Cc1ccnc(Nc2nc(-c3c(C)nc4sccn34)cs2)c1	-16%	-14%	?	25µM*
O=C(O)c1cc(-c2ccccc2)c(N2CCOCC2)s1	12%	12%	?	11%
O=NC1=C(c2c(O)[nH]c3ccccc23)CCCC1	6%	14%	1%	17%
COc1cccc(C(=O)Nc2c3c(nn2-c2ccccc2C)CS(=O)C3)c1OC (centres undefined)	1%	8%	?	24%
CCOC(=O)c1cc2c(ccn2C)n1CC(=O)N1CCN(c2ccccc2)CC1	-6%	3%	-9%	-18%
C=C1CC[C@H](O)C/C1=C/C=C1\CCC[C@]2(C)[C@H]1CC[C@H]2[C@@H](C)/C=C\[C@@H](C)C(C)C	?	?	-2%[17.1 µM]	17%[25.7 µM]
COc1ccccc1NC(=O)c1ccccc1NS(C)(=O)=O	23%	22%	2µM*	7%
Oc1[nH]c2ccccc2c1C=Nc1ccc2c(c1)OCCO2	-16%	0%	-6%	20µM*
O=C(O)[C@@H]1[C@H](C(=O)O)[C@H]2C(=O)C=C[C@H]1N2Cc1ccccc1	-1%[11.4 µM]	0%[11.4 µM]	?	4%[11.5 µM]
COc1cc(NCCC(=O)O)c2ncccc2c1	-4%[11.4 µM]	2%[11.4 µM]	-1%[7.6 µM]	7%[11.5 µM]
N#Cc1c(-c2ccccc2)no[n+]1[O-]	nt	-10%	?	25%
CC1(C)Cc2c(C#N)c(NC3CCCCC3)nc(-c3ccco3)c2CO1	?	?	3.2µM*	nt
